Test results reported in article PMC4336329 (PLoS ONE, 2015).
Out of some 310,000 compounds screened, about 14,000 (4.5%) showed an effect of 50% or more. The effect is printed as a negative number. What follows is part of a selection rich in strong results, with near analogues and random picks from the rest.

target: human ether-à-go-go-related gene (hERG) potassium channel (human, UniProt Q12809); assay: primary screen, population patch clamp on CHO cells stably expressing hERG; higher = less effect of the substance
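Further: peak tail current of the secondary pulse compared with the same well before compound.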

Sequence of human ether-à-go-go-related gene (hERG) potassium channel (Q12809 whole entry, looked up): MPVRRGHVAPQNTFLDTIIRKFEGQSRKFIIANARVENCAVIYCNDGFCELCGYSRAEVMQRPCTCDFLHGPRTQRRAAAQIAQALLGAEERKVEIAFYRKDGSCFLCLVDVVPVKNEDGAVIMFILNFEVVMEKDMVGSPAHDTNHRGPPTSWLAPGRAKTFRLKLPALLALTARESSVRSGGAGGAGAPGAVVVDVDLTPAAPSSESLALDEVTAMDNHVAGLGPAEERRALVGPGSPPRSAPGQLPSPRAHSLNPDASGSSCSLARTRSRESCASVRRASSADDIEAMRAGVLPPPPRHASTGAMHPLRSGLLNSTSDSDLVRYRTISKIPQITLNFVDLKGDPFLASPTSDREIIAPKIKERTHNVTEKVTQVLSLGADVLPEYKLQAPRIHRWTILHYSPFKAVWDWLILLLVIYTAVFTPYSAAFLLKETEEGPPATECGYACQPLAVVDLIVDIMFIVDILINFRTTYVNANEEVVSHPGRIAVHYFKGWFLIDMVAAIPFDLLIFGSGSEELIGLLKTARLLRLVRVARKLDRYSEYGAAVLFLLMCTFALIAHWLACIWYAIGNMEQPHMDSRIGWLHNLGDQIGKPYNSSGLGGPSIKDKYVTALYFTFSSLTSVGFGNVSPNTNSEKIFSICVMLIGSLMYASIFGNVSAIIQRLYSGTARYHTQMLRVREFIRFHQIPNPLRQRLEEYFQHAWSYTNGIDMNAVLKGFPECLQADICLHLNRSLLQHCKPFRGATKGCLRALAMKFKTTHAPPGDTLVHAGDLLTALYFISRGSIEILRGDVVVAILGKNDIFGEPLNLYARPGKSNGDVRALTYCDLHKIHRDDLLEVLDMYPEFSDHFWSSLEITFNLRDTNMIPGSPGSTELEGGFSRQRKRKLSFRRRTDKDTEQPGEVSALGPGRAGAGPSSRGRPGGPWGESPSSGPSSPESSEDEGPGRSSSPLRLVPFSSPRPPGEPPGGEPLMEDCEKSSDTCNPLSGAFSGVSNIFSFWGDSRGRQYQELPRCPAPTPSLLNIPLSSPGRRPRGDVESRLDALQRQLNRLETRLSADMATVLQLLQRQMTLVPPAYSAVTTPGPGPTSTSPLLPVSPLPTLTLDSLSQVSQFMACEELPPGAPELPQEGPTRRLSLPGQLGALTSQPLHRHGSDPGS

SMILES	hERG current change (%, negative = inhibition) at 10uM
Cc1ccc(/C=N/Nc2nc(C(C)(C)C)cs2)o1.Cl	-22.5%
Cc1c(CN2CCC(n3nccc3NC(=O)C3CC3)CC2)[nH]c2ccccc12	-61%
CCOC(=O)C1CCN(C(=O)Cn2nc(CC)n3cccc3c2=O)CC1	-0.254%
O=C1CCCN1CN(C(=O)c1ccc2c(c1)OCO2)c1cccc(Cl)c1	-7.64%
Br.COc1ccccc1OCC(=O)NN1Cc2ccccc2C1=N	1.99%
CCN1/C(=C/C=C/c2sc3ccccc3[n+]2CC)Sc2ccccc21.[I-]	-73.8%
Cc1ccc(S(=O)(=O)N(CC(O)CN2CCCCC2)c2cccc([N+](=O)[O-])c2)cc1 (centres unmarked)	-78.8%
Cc1cc(C(=O)N/N=C/C=C/c2cccc([N+](=O)[O-])c2)n[nH]1	-3.28%
O=C(NCCCN1CCN(c2ccccc2)CC1)Nc1ccccc1C(F)(F)F	-49.3%
CCCc1[nH]n(-c2ccc([N+](=O)[O-])cc2)c(=O)c1C=NCCCn1ccnc1	-76.4%
Cc1ccccc1OCC(=O)NNC=O	22.9%
O=[N+]([O-])c1cc(S(=O)(=O)N2CCCC2)ccc1OCCOc1ccccc1	-32.4%
CCOc1cc(C(=O)N/N=C/c2ccoc2)cc(OCC)c1OCC	5.67%
CS(=O)(=O)c1nc(S(=O)(=O)c2ccc(Cl)cc2)c(NCCCN2CCOCC2)s1	-46.8%
CCOc1ccc(/C=N/NC(=O)c2[nH]c3ccc(C)cc3c2C)cc1	12.4%
C#CCN(Cc1ccco1)C(=O)c1ccc(OC2CCN(Cc3ccccn3)CC2)cc1	-66.9%
CCC(C)NC(=O)CSc1nnc(-c2ccncc2)n1-c1ccc(OC)cc1 (centres unmarked)	-0.947%
CCCC(=O)Nc1ccc2oc(-c3ccncc3)nc2c1	5.92%
Cl.c1ccc(SCCN2CCN(c3ccccc3)CC2)cc1	-10.9%
Nc1nc2ccccc2n1/N=C/c1ccc([N+](=O)[O-])s1	-1.38%
CC(=O)c1ccc(OCCCC(=O)N2CCN(S(=O)(=O)c3cc(C)ccc3C)CC2)cc1	-37.1%
Cc1ccccc1C(=O)Nc1c(C(=O)N(CCN(C)C)Cc2ccco2)oc2ccccc12	-79.7%
Cc1cc(C(=O)N/N=C/C=C/c2ccc([N+](=O)[O-])cc2)n[nH]1	-53%

SMILES	hERG current change (%, negative = inhibition) at 10uM
Cc1ccc(-n2nnnc2SC(C)C(=O)Nc2ccc(Cl)cn2)cc1 (centres unmarked)	-22.1%
Cc1cccc(NC(=O)CN2C(=O)c3ccccc3C2=O)c1C	0.742%
O=C(O)Cn1c2ccccc2c2ccccc21	30.5%
O=C(Nc1ccccc1)N(CCCN1CCOCC1)Cc1cc2cc3c(cc2[nH]c1=O)OCCO3	-2.99%
CSCC[C@H](NC(=O)OC(C)(C)C)c1nnc(SCc2cccc(F)c2)o1	-30.3%
O=C(C1CCC(CNS(=O)(=O)c2ccccc2)CC1)N1CCCCC1 (centres unmarked)	-1.89%
CCOc1ccc(C(O)(c2ccccc2)C(CN2CCCC2)c2ccccc2)cc1.Cl (centres unmarked)	-34%
Cc1ccccc1S(=O)(=O)Cc1ccc(C(=O)NCCCN2CCCC(C)C2)o1 (centres unmarked)	-21.1%
CCc1n[nH]c(=S)n1/N=C/c1c(C)nn(-c2ccccc2)c1Cl	21.4%
O=C(NC1CC2CCC1C2)c1ccco1 (centres unmarked)	-5.69%
CC(C)CN(C(=O)COC(=O)c1ccc(Br)cc1)c1c(N)n(Cc2ccccc2)c(=O)[nH]c1=O	-2.83%
COc1ccc(N2CCN(CC(O)COc3cc(C)ccc3C)CC2)cc1.Cl (centres unmarked)	-33.8%
COc1ccccc1C(=O)NCCC(=O)N1CCCCCCC1	4.61%
Cc1cccn2c(=O)c3cc(C(=O)N4COCC4(C)C)n(Cc4ccccc4)c3nc12	1.23%
CCCCN(CC)CCNC(=O)c1cn(-c2ccc(Cl)cc2)c(=O)c2ccccc12	-77.7%
COC(=O)c1ccc(NC(=O)CN2CCN(S(=O)(=O)c3ccc(Br)cc3)CC2)cc1	-31.4%
O=C(O)CCC1(c2ccccc2)NC(=O)NC1=O (centres unmarked)	2.53%
O=C(COC(=O)c1ccc(S(=O)(=O)C(F)F)cc1)Nc1ccccc1C(=O)NC1CC1	11.5%
O=C(CNC(=O)c1ccc(Oc2ccccc2)cc1)OC1CCCCC1=O (centres unmarked)	-72.2%
O=C(COC(=O)c1ccc(F)cc1F)Nc1cccnc1Cl	-56.3%
O=C(O)C(Cc1c[nH]c2ccccc12)N1C(=O)c2ccccc2C1=O (centres unmarked)	-2.61%
CC(C)(C)NC(=O)C(c1ccco1)N(C(=O)Cn1nnc(-c2ccc(F)cc2)n1)c1ccccc1 (centres unmarked)	-17.5%
CCCCN(CCCNC(=O)c1ccc(CS(=O)(=O)c2ccc(OC)cc2)o1)Cc1ccccc1	-67.4%

SMILES	hERG current change (%, negative = inhibition) at 10uM
Cc1c(CN2CCCC(C(=O)c3cccc(OC(C)C)c3)C2)c(=O)n(-c2ccccc2)n1C (centres unmarked)	-57.2%
COc1cc(C(O)CN)ccc1O.Cl (centres unmarked)	3.21%
Cc1cc(C)c(C#N)c(SCc2ccc([N+](=O)[O-])cc2)n1	15.9%
CN1CCN(CC(C)(C)NS(=O)(=O)c2ccc(Cl)cc2)CC1	-20.4%
Cc1ccc(NC(=S)N(CCCN2CCCC2)Cc2cccn2Cc2ccc(Cl)cc2)cc1	-22.9%
COc1ccc(NC(=O)C/C(C)=N/NC(=O)c2cnccn2)cc1	15.5%
O=C(COc1ccc2ccccc2c1)N1CCN(c2ccccc2)CC1	11.7%
COC(=O)c1cc2c(ccn2-c2ccc(F)cc2)n1CC(=O)N1CCN(C(=O)c2ccco2)CC1	-66.6%
Cc1ccc(C)c(C(=O)CN2C(=O)c3ccccc3C2=O)c1	9.96%
O=C(Nc1ccc(N2CCOCC2)c(Cl)c1)c1cccc(F)c1	-21.2%
Cc1sc2nc(SCc3nc4ccccc4[nH]3)n(Cc3ccco3)c(=O)c2c1C	-9.15%
O=C(CC1Sc2ccccc2NC1=O)OCc1cc(=O)oc2cc(O)ccc12 (centres unmarked)	-51.7%
CCOC(=O)c1ccc(N2C(=O)C3CC=C(C)CC3C2=O)cc1 (centres unmarked)	7.74%
Cc1nc(CCNC(=O)COc2ccccc2)cs1	17.2%
Cc1cccc(OCCOC(=O)c2ccc(F)c(S(=O)(=O)N3CCOCC3)c2)c1	-18.1%
Cc1cc(Cl)ccc1OCC(O)CN1C(C)CCCC1C.Cl (centres unmarked)	-73.2%
CCn1cc(C(=O)NCCCOC)c(=O)c2cc(S(=O)(=O)N(C)C)ccc21	14.3%
CCn1c(O)c(C=NCc2cccs2)c(=O)[nH]c1=O	-6.15%
O=[N+]([O-])c1cccnc1NCCc1ccccc1	-18.9%
CCOC(=O)COc1ccc2c(c1)C(=O)CC1(CCN(C(C)=O)CC1)O2	-19.7%
O=C(c1ccco1)N1CCN(C2CC(=O)N(c3ccc(F)c(Cl)c3)C2=O)CC1 (centres unmarked)	-14.2%
CCn1c(COc2ccc(=O)n(-c3ccccc3)n2)nnc1SCc1ccc(C)cc1	-59.9%
O=C(O)CC(NC(=O)c1ccco1)c1ccco1 (centres unmarked)	17.4%

SMILES	hERG current change (%, negative = inhibition) at 10uM
COc1ccc(-c2oc3ncnc(NCCCN(C)C)c3c2-c2ccc(OC)cc2)cc1	-60.2%
CS(=O)(=O)c1nc(S(=O)(=O)c2ccc(Cl)cc2)c(N2CCC3(CC2)OCCO3)s1	-59.3%
O=C(COC(=O)/C=C/c1cccc(F)c1)NC1CCCC1	4.41%
O=C(C1CCCCC1)N1CCC(O)(c2ccc(Cl)cc2)CC1	-10.7%
O=C(c1ccc([N+](=O)[O-])o1)N1CCN(c2nc3ccc(F)cc3s2)CC1	-23.7%
CCN(CC)C(=O)CSc1nc2cc3c(cc2c(=O)n1Cc1ccc(OC)cc1)OCO3	12.1%
Cc1ccc(C(=O)n2nc(-c3ccccc3)nc2NCc2ccco2)cc1	16%
Clc1ccc(OCCNCCc2ccccc2)cc1.O=C(O)C(=O)O	-73.7%
Cc1c(C(C)(C)O)[nH]c2ccc(C#N)cc12	26.4%
Cc1noc(C)c1COc1ccc(C(=O)OCC(N)=O)cc1	18%
O=c1cc(CCl)[nH]c2nc3ccccc3n12	-6.02%
COc1cccc(-n2c(SCC(=O)NC3CCCC3)nnc2-c2ccco2)c1	-73.7%
COc1ccc(S(=O)(=O)N2CCN(CC(=O)Nc3ccccc3Cl)CC2)cc1	-1.6%
O=C(Cc1noc2ccccc12)Nc1ccccn1	6.57%
Cc1ccc(-c2n[nH]c(=S)n2/N=C\c2ccco2)cc1	24.1%
COc1cccc(Oc2coc3cc(OC(=O)N4CCOCC4)ccc3c2=O)c1	-4.27%
O=C(CN1N=C(c2ccccc2)CCC1=O)NCCN1CCc2ccccc2C1	-15.7%
COC(=O)c1ccccc1NC(=O)c1cc[n+](C)cc1	11.8%
COc1ccccc1/C=C/CN1CCN(Cc2ccc(C)o2)C(CCO)C1 (centres unmarked)	-12%
COc1ccc(/C=N/n2c(-c3cc(C)[nH]n3)n[nH]c2=S)cc1OC	18.6%
